Assay results: PubChem BioAssay AID1508600 (Functional Genomics Laboratory (NCATS/FGL), 2020)
Hit rate of the full screen: of about 53,000 sequences, about 3,700 (7%) were called active. Many of the other results were omitted from the sample, so actives are more common in it than they were. Values without a mark were called inactive.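 Rule for the calls: active = gene knockdowns whose robust z-score for IL-1 alpha signal is at least 2 or at most -2, so actives lie on both sides; inactive = the rest.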

assay: Components of the Cytosolic LPS Sensing Pathway: Gene Identification via Genome-wide siRNA Screen; conditions: RAW264.7 macrophages, IL-1a HTRF, actives lie on both sides, screened at 100 nM (by protocol), cells primed 5 h with Pam3CSK4 first;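 note: robust z of the log signal after scaling to non-targeting control siRNA wells of the plate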
How it was run: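 RAW264.7; siRNA 100 nM final, RNAiMAX, 48h 37 degrees C; Pam3CSK4 5 h; LipidA + TransIT-TKO 24 h; IL-1a HTRF; CellTiter-Glo viability; robust z vs negative-control median.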

Row | Sequence | z-score
1 | CCCUGGCUGAGUGCUUUGUTT against Olfr199 | 0.887
2 | CCAGAUGUUGGAUAAAACGTT against Fbxw10 | -0.333
3 | GGCAACUGUUGUAAAUCAATT against Veph1 | -1.01
4 | GGGCCAAGUUCCGAAAGAATT against Dmbx1 | -0.443
5 | GCGAUAUUUCAAGAGAAGCTT against Evc2 | -0.372
6 | CCACGGAGACAACUUAGUATT against Scfd2 | 0.568
7 | CCAUUAUUCUAGUGUCCUATT against Olfr1368 | -0.753
8 | GGUCCUGUUAAACUGAAAGTT against Fkbp1a | -1.45
9 | GCAUGCUUAAGCCUAUAAATT against Ncstn | -1.88
10 | GGACAAGGCCCUCAUGAUUTT against Nek8 | -0.468
11 | CGAAACUUACCAGGAGUCGTT against Ttyh2 | -2.31 (active)
12 | GCCUUCUGAUUCAUUUUCUTT against Naa38 | 0.525
13 | GUCUACCAGAUCCUUCCCUTT against H2-Q8 | -2.25 (active)
14 | GGAUCAAACAAAUCAUCAATT against Plscr4 | -0.895
15 | CCUCAUAGCCAGUCUUUUUTT against Pafah2 | -0.553
16 | GGAAUUUAUUCACCCAGACTT against Sirt2 | -1.51
17 | GGAGGAGAAAACAGGAAUUTT against H2-Eb1 | -0.03
18 | CCGGAGUGACCAUAUUCGUTT against Fgr | -0.446
19 | GGCCAACAAUAUAAAAGACTT against Pus3 | -0.641
20 | GCAUUCGUUCGGCACGUGUTT against Bcl2l14 | -0.0672
21 | GCCUAUUUCCGUGAACCCGTT against Mgmt | -1.04
22 | CCAAAGUUUUAUCAGUUUGTT against Gpr87 | 0.653
23 | GGCAAAGGAUCCAAGUUUGTT against Tmem123 | 2.81 (active)

Row | Sequence | z-score
24 | GGCAUCCUUGAGCUUUAAATT against Nufip2 | -0.0213
25 | GGUGAUGGAAUACCAAAGGTT against Dnajc28 | -0.736
26 | GGAACCAGUUUAAAUGAUUTT against Marchf7 | 0.04
27 | GGAGGCAGCCAAAGAAAACTT against Bmp8a | 0.462
28 | GGGAUGUAUUUCAACAACUTT against Wwox | 0.0276
29 | GGACCUGUUUGAUUUGGUGTT against Nf2 | 0.8
30 | GGCACCAUAGAUGUUUGAGTT against Cyp4f16 | -1.34
31 | GGACCAUCCCUGCUUAAUGTT against Brat1 | -2.09 (active)
32 | UUUCGAGCUGAUCCAUGAGTT against Tbata | 1.19
33 | GCGAUGAGACAGAUGUCGATT against Tcof1 | -0.0757
34 | GGGUCUACAAUCACCAGACTT against Wnt10a | 1.15
35 | GCCAAGUAAAACCAAAUGUTT against Ldlrad4 | -1.85
36 | GGACAACGUAGCCUUCGUUTT against Ncln | -0.562
37 | GGGCAGACCUAAUAGCUUATT against Cycs | 0.707
38 | GGCAACACGAUGCAGCAGUTT against Fam50a | -0.36
39 | GGUUACCCAACUUGAAGGATT against Parp16 | 1.37
40 | CCCUGUUACGAAGUUUAACTT against Slc17a7 | -1.27
41 | GUGUAUGCGCUGAUCCUAUTT against 1700020N01Rik | 0.181
42 | GGACCUGAACACAGCUACUTT against Stoml1 | 1.04
43 | CCCUAGUUACCAAUUCCACTT against Olfr293 | 2.61 (active)
44 | GGAUUGUUUAUCUGUCUUCTT against Cyp3a44 | -1.05
45 | GCUAGAUGUAGAUAGAUAATT against Plekhm3 | -0.569
46 | CCCACUCCGAUAUACUGCUTT against Olfr447 | 2.2 (active)

Row | Sequence | z-score
47 | GGAAGAGGAGGAAAACUUGTT against Fam135b | -0.653
48 | CCUGCCAUAGUUAGUUUUUTT against Khdc1a | 7.91 (active)
49 | GCGAUGAGAUUGUUGCUGUTT against Ttc33 | 2.32 (active)
50 | GCAUGGGCAUAACCGAAAGTT against Rex2 | -0.332
51 | CCGACCUGAAGACCUUACATT against Tmem18 | -0.501
52 | CGGAACCAUAGGGAAUCAGTT against Cmc2 | 2.04 (active)
53 | GGCUCUGUGUUGGUAAUGATT against Yipf1 | -0.538
54 | GGAAGAUGUGAAAUUGCUUTT against Dars2 | 2.23 (active)
55 | GGAUGUGUCGGGAAAUGCUTT against Frmd5 | -1.7
56 | GGACUUGUGAUUCAAGCAUTT against Rad23b | 0.525
57 | GGAGUGAUUCAGUGAAAACTT against Iqcf3 | -0.289
58 | GGCCUUGUAAAUUAUGCAUTT against Klhl23 | 0.61
59 | GGCUAUCUGCUUAUGCUGGTT against Ptch2 | -0.314
60 | GGAGAGAGAGAAGAAGGAUTT against Zmat2 | -1.47
61 | GGUAAUUAAUUCAAAGCAGTT against St8sia4 | -0.851
62 | GGUCCUCUCAGACAUGAAGTT against Pagr1a | -0.237
63 | GGCCCAACGACAUUUAUGUTT against Pop7 | -1.38
64 | CCUAUCUUCCUGAAUACAUTT against Aqp7 | 2.71 (active)
65 | GGAGGAUGGCUUUACCGCATT against Mib2 | -1.64
66 | GCAGGUCUAAAACUCUCAUTT against Sfmbt1 | 2.38 (active)
67 | GGACUAUUUGCUGAUGGACTT against Trpc6 | 2.74 (active)
68 | GCAAUGAGUAUUCAUGCAATT against Sec61a2 | -1.86
69 | GGAAAUUCACAAACAUGGATT against Gins3 | -1.76
